Several values for one entry are separate records, joined by “and”; a condition that tells them apart may be missing. Identical values can stand only once. Records with an inconclusive call do not appear. Where a call stands in place of a potency, no number is given. Activity calls are given as the source filed them. Calls come from the whole dose curve; as a rule, active = well fitted cell-killing curve with a large enough effect in the repeat runs; inconclusive = weak or mixed curves, or effect the other way; inactive = flat fitted curve, though single readings scatter.
test: qHTS RealTime-Glo MT Cell Viability Assay in HEK293 cells - 24 hour (AID 1224886); details: RealTime-Glo luminescence; series mostly up to 76.8 µM; note: nearly all actives have a fitted effect of over 50% in size; for activity change, negative = cytotoxicity: top concentration of the series differs between compounds
Source text: National Center for Advancing Translational Sciences [NCATS]
NIH Chemical Genomics Center [NCGC]
U.S. Environmental Protection Agency [EPA]
National Institutes of Environmental Health Sciences [NIEHS]
National Toxicology Program [NTP]
U.S. Food and Drug Administration [FDA]
Measure of cell viability is critical in the cell-base assay. Analysis of cell viability is necessary for the characterization of cell responses to cytotoxic drugs and environmental stress. A RealTime-Glo MT Cell Viability Assay to monitor cell viability in real time of continues cell culture during 40 hours of compound treatment was used to screen Tox21 10K library compounds in Hek293 cells. The RealTime-Glo MT Cell Viability Assay is a nonlytic, homogeneous, bioluminescent method to measure cell viability in real time using a simple, plate-based method. The assay involves adding NanoLuc luciferase and a cell-permeant prosubstrate to cells in culture. Viable cells reduce the proprietary prosubstrate to generate a substrate for NanoLuc luciferase. This substrate diffuses from cells into the surrounding culture medium, where it is rapidly used by the NanoLuc Enzyme to produce a luminescent signal. The signal correlates with the number of viable cells, making the assay well suited for cytotoxicity studies.
Tox21 Assay Protocol Summary:
The mixture of Hek293 cell suspension and reagents were dispensed at 600cells/6 ul/well in 1536-well tissue culture treated black solid bottom plates using a Multidrop dispenser. After the assay plates were incubated at a 37 C/5% CO2 incubator for 5 hours, 23 nL of compounds dissolved in DMSO, positive and negative controls was transferred to the assay plate by a pintool work station. The plates were incubated at 37 C for 40 hours. The luminescence intensity were measured at 0h, 8h, 16h, 24h, 32h and 40h time points using ViewLux plate reader during compound treatment.
Potency is the fitted concentration of half-maximal effect.

Row | Structure (SMILES) | activity change, negative = cytotoxicity | Potency
1 | CCC(=O)CC(C)CC (stereo not given) | -3.03% [at 0.29 µM] (inactive) | 
2 | NCCCC(O)(P(=O)(O)O)P(=O)(O)O |  | inactive
3 | CC1(C)C(=O)N(Br)C(=O)N1Br |  | inactive
4 | CCOC(=O)N1CCC(=C2c3ccc(Cl)cc3CCc3cccnc32)CC1 |  | 21.9 µM (active) and 16.9 µM (active)
5 | CCC1(c2cnc[nH]2)Cc2ccccc2C1 |  | inactive
6 | c1ccc(Nc2cccc3ccccc23)cc1 |  | inactive
7 | COc1cc(C(=O)NS(=O)(=O)c2ccccc2C)ccc1Cc1cn(C)c2ccc(NC(=O)OC3CCCC3)cc12 |  | inactive
8 | CCCCCCCCCCCCCCNCCO |  | 15.1 µM (active)
9 | CC(C)=CCCC(C)O (stereo not given) |  | inactive
10 | Cc1c(C(=O)O)cccc1[N+](=O)[O-] |  | inactive
11 | O=C(O)CC(=O)O |  | inactive
12 | CO[C@H]1C=CO[C@@]2(C)Oc3c(C)c(O)c4c(O)c(cc(O)c4c3C2=O)NC(=O)/C(C)=C\C=C/[C@H](C)[C@H](O)[C@@H](C)[C@@H](O)[C@@H](C)[C@H](OC(C)=O)[C@@H]1C |  | inactive
13 | CCCCOC(=O)C(C)CC (stereo not given) |  | inactive
14 | OCCN1CN(CCO)CN(CCO)C1 |  | inactive
15 | OCCCCl |  | inactive
16 | O=C=NCc1cccc(CN=C=O)c1 | 4.88% [at 15.8 µM] (inactive) | 
17 | CCCCCCCCCCCC(=O)N(CC)CC |  | inactive
18 | CC(C)(C)c1cc(/C=C2\SC(=N)NC2=O)cc(C(C)(C)C)c1O |  | 49 µM (active)
19 | CCCCCCCC(C)=O |  | inactive
20 | Cc1cc2c(C(C)C)c(O)c(O)c(C=O)c2c(O)c1-c1c(C)cc2c(C(C)C)c(O)c(O)c(C=O)c2c1O |  | 10.7 µM (active)

Row | Structure (SMILES) | activity change, negative = cytotoxicity | Potency
21 | CC1CCCCN1CCCOC(=O)c1ccc(OC2CCCCC2)cc1 (stereo not given) |  | 16.9 µM (active)
22 | CC(C(O)c1ccccc1)N(C)CCOC(c1ccccc1)c1ccccc1 (stereo not given) |  | 21.3 µM (active)
23 | CCN=c1cc2oc3cc(NCC)c(C)cc3c(-c3ccccc3C(=O)OCC)c-2cc1C |  | 2.45 µM (active) and 1.74 µM (active)
24 | CCOC(OCC)C(=O)c1ccccc1 |  | inactive
25 | CCC(C)C(=O)OC (stereo not given) |  | inactive
26 | CC1(C)C(=O)N(CO)C(=O)N1CO |  | inactive
27 | C1CC(COCC2CO2)CCC1COCC1CO1 (stereo not given) |  | inactive
28 | CCOC(=O)CN |  | inactive
29 | CCCCCCCCCCCCCOP(=O)(O)O |  | inactive
30 | CCCOc1sc(C(=O)N2CCC(c3cc(CN)ccc3F)CC2)c(C)c1Br |  | 20 µM (active)
31 | Clc1ccc(C(Cn2ccnc2)OCc2ccsc2Cl)c(Cl)c1 (stereo not given) |  | 15.1 µM (active)
32 | O[C@@H](c1cc(C(F)(F)F)nc2c(C(F)(F)F)cccc12)[C@H]1CCCCN1 |  | 7.56 µM (active)
33 | Cc1cn[nH]c1 |  | inactive
34 | O=C1C=CC(=O)N1c1ccccc1 |  | 12.3 µM (active)
35 | CCCCCCCCCC(=O)N(C)C |  | inactive
36 | CN(C)CCOC(c1ccccc1)c1ccccc1 (tested in a mixture with another compound) |  | inactive
37 | CCCCN(CCCC)CCC(O)c1cc2c(Cl)cc(Cl)cc2c2cc(C(F)(F)F)ccc12 (stereo not given) |  | inactive
38 | O=C1Nc2ccc(Cl)cc2[C@@](C#CC2CC2)(C(F)(F)F)O1 |  | 23.9 µM (active)
39 | Cc1cccc(C)n1 |  | inactive
40 | CCCC(C)CCC(C)=O (stereo not given) |  | inactive

Source: PubChem BioAssay (Tox21)
